In PubChem BioAssay AID1159580 (chemical genetic matrix, 2015):
Screen size: about 5,500 compounds; about 2,000 (36%) were called active. About 18% were inconclusive and are not listed. No stated cut-off is given here; in the data, active means normalized growth mostly below about 0.91 (no sharp cut-off); inconclusive means no clear call, values can overlap the other calls; inactive means mostly above about 0.92. The list shows a part of the results.

Experiment: chemical genetic growth profiling, strain panel (AID 1159580);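 further: tested at 20 µM; growth read once vehicle control cultures reached saturation at 30 °C; 1 = growth at the plate median or of vehicle wells; lower values mean less growth of the strain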
Conditions: S. cerevisiae deletion strains, growth OD

Measured: normalized growth

CC(=O)Oc1c(-c2ccccc2)oc2c(CC=C(C)C)c3c(c(OC(C)=O)c2c1=O)C=CC(C)(C)O3
inactive: locus YAL021C, strain ccr4, hits give low values 1.06 | locus YAL026C, strain drs2, hits give low values 1.02 | locus YBL061C, strain skt5, hits give low values 1 | locus YBR009C, strain hhf1, hits give low values 1.09 | locus YBR021W, strain FUR4, hits give low values 1.05 | locus YBR023C, strain chs3, hits give low values 1.01 | locus YBR171W, strain sec66, hits give low values 1.01 | locus YBR229C, strain ROT2, hits give low values 0.923 | locus YBR231C, strain swc5, hits give low values 1.02 | locus YBR279W, strain paf1, hits give low values 0.995 | locus YCL011C, strain gbp2, hits give low values 1.09 | locus YCL016C, strain dcc1, hits give low values 1.05 | locus YCL029C, strain bik1, hits give low values 1.01 | locus YCL061C, strain MRC1, hits give low values 1.02 | locus YCL069W, strain vba3, hits give low values 1.01 | locus YCR088W, strain abp1, hits give low values 1.01 | locus YDL005C, strain med2, hits give low values 1.01 | locus YDL035C, strain GPR1, hits give low values 0.875 | locus YDL074C, strain BRE1, hits give low values 0.93 | locus YDL101C, strain DUN1, hits give low values 0.944 | locus YDL185W, strain tfp1, hits give low values 1.07 | locus YDL192W, strain arf1, hits give low values 1.01 | locus YDR001C, strain nth1, hits give low values 1.01 | locus YDR069C, strain doa4, hits give low values 1.01 | locus YDR137W, strain rgp1, hits give low values 1.03 | locus YDR159W, strain sac3, hits give low values 0.982 | locus YDR195W, strain ref2 0.986 | locus YDR297W, strain sur2, hits give low values 1.04 | locus YDR318W, strain mcm21, hits give low values 0.995 | locus YDR334W, strain swr1, hits give low values 1 | locus YDR335W, strain msn5, hits give low values 1.02 | locus YDR388W, hits give low values 1.05 | locus YDR392W, strain spt3, hits give low values 0.955 | locus YEL003W, strain gim4, hits give low values 1.03 | locus YEL037C, strain rad23, hits give low values 1.01 | locus YEL061C, strain CIN8 (second series), hits give low values 1.01 | locus YER111C, strain swi4, hits give low values 1 | locus YER155C, strain BEM2 (second series), hits give low values 1.05 | locus YER155C, strain BEM2, hits give low values 1 | locus YER167W, strain BCK2, hits give low values 0.917 | locus YFR010W, strain ubp6, hits give low values 1 | locus YGL078C, strain dbp3, hits give low values 1.04 | locus YGL086W, strain mad1, hits give low values 0.993 | locus YGL167C, strain pmr1, hits give low values 0.993 | locus YGL173C, strain kem1, hits give low values 0.998 | locus YGL227W, strain vid30, hits give low values 1.01 | locus YGL240W, strain doc1, hits give low values 1 | locus YGL253W, strain hxk2, hits give low values 0.981 | locus YGR078C, strain PAC10, hits give low values 0.898 | locus YGR135W, strain pre9, hits give low values 1.1 | locus YHR013C, strain ard1, hits give low values 0.989 | locus YHR027C, strain rpn1, hits give low values 1.06 | locus YHR079C, strain IRE1 (second series), hits give low values 1.06 | locus YHR142W, strain chs7, hits give low values 1.03 | locus YIL125W, strain kgd1, hits give low values 1.03 | locus YIR030C, strain dcg1, hits give low values 1.06 | locus YJL092W, strain hpr5, hits give low values 1.01 | locus YJL095W, strain BCK1, hits give low values 0.926 | locus YJL115W, strain asf1, hits give low values 1 | locus YJL129C, strain trk1, hits give low values 1.02 | locus YJL134W, strain LCB3, hits give low values 0.948 | locus YJL154C, strain vps35, hits give low values 1.02 | locus YJL164C, strain tpk1, hits give low values 1.03 | locus YJL166W, strain qcr8, hits give low values 1.04 | locus YJL168C, strain set2, hits give low values 1.03 | locus YJL187C, strain SWE1 (second series), hits give low values 0.885 | locus YJL187C, strain SWE1, hits give low values 1.05 | locus YKL009W, strain mrt4, hits give low values 1.04 | locus YKL068W, hits give low values 1.01 | locus YKL085W, strain MDH1 (second series), hits give low values 1 | locus YKL085W, strain MDH1, hits give low values 1 | locus YKL160W, strain elf1, hits give low values 1 | locus YKR026C, strain gcn3, hits give low values 1 | locus YLL001W, strain dnm1, hits give low values 0.976 | locus YLR027C, strain aat2, hits give low values 1.03 | locus YLR039C, strain RIC1, hits give low values 0.891 | locus YLR102C, strain apc9, hits give low values 1.06 | locus YLR221C, strain rsa3, hits give low values 1.04 | locus YLR258W, strain gsy2, hits give low values 1.03 | locus YLR262C, strain YPT6 (second series), hits give low values 1.02 | locus YLR262C, strain YPT6, hits give low values 0.874 | locus YLR268W, strain sec22, hits give low values 1.05 | locus YLR320W, strain mms22, hits give low values 0.999 | locus YLR330W, strain CHS5, hits give low values 0.924 | locus YLR342W, strain FKS1, hits give low values 1.05 | locus YLR357W, strain rsc2, hits give low values 0.992 | locus YLR370C, strain arc18, hits give low values 1.01 | locus YLR371W, strain rom2, hits give low values 1.01 | locus YML120C, strain ndi1, hits give low values 1.07 | locus YMR058W, strain fet3, hits give low values 1.02 | locus YMR125W, strain sto1, hits give low values 1.02 | locus YMR205C, strain PFK2, hits give low values 1.01 | locus YMR223W, strain ubp8, hits give low values 1.05 | locus YMR231W, strain pep5, hits give low values 1 | locus YMR307W, strain GAS1, hits give low values 0.818 | locus YNL067W, strain RPL9B, hits give low values 0.988 | locus YNL071W, strain lat1, hits give low values 1.02 | locus YNL209W, strain ssb2, hits give low values 1.05 | locus YNL233W, strain BNI4, hits give low values 0.915 | locus YNL248C, strain rpa49, hits give low values 0.984 | locus YNL250W, strain rad50, hits give low values 1.03 | locus YNL271C, strain bni1, hits give low values 1.04 | locus YNL298W, strain CLA4, hits give low values 1.04 | locus YNL307C, strain MCK1, hits give low values 1.03 | locus YNL322C, strain KRE1 (second series), hits give low values 1.05 | locus YNR049C, strain mso1, hits give low values 1.01 | locus YNR052C, strain pop2, hits give low values 1.07 | locus YOL012C, strain htz1 0.869 | locus YOR001W, strain rrp6, hits give low values 1.01 | locus YOR069W, strain VPS5, hits give low values 0.935 | locus YOR080W, strain dia2, hits give low values 1.03 | locus YOR083W, strain WHI5, hits give low values 1.06 | locus YOR106W, strain vam3, hits give low values 1.08 | locus YOR184W, strain ser1, hits give low values 1.07 | locus YOR265W, strain rbl2, hits give low values 1.05 | locus YOR270C, strain vph1, hits give low values 0.972 | locus YOR290C, strain snf2, hits give low values 1.03 | locus YOR316C, strain cot1, hits give low values 1.07 | locus YPL051W, strain arl3, hits give low values 0.976 | locus YPL078C, strain atp4, hits give low values 1.03 | locus YPL106C, strain sse1, hits give low values 1.02 | locus YPR119W, strain clb2, hits give low values 1.05 | locus YPR167C, strain met16, hits give low values 1 | strain wtn01, hits give low values 1.03
active: locus YAL030W, strain snc1, hits give low values 1.09 [resistant] | locus YDL040C, strain nat1, hits give low values 1.09 [resistant] | locus YDR101C, strain arx1, hits give low values 1.09 [resistant] | locus YDR162C, strain NBP2, hits give low values 0.828 | locus YDR502C, strain sam2, hits give low values 1.11 [resistant] | locus YER015W, strain faa2, hits give low values 1.08 [resistant] | locus YER016W, strain bim1, hits give low values 1.1 [resistant] | locus YER110C, hits give low values 1.11 [resistant] | locus YGL248W, strain PDE1, hits give low values 0.845 | locus YGR252W, strain gcn5, hits give low values 1.59 [resistant] | locus YHR094C, strain hxt1, hits give low values 1.16 [resistant] | locus YHR129C, strain ARP1, hits give low values 0.881 | locus YHR200W, strain rpn10, hits give low values 1.09 [resistant] | locus YIL066C, strain RNR3, hits give low values 0.788 | locus YIL073C, strain SPO22, hits give low values 0.586 | locus YJL095W, strain BCK1 (second series), hits give low values 1.09 [resistant] | locus YKL190W, strain CNB1, hits give low values 0.906 | locus YKR001C, strain vps1, hits give low values 1.21 [resistant] | locus YKR091W, strain srl3, hits give low values 1.14 [resistant] | locus YLL026W, hits give low values 1.07 [resistant] | locus YLL041C, strain sdh2, hits give low values 1.09 [resistant] | locus YLR058C, strain SHM2, hits give low values 0.891 | locus YLR384C, strain iki3, hits give low values 1.1 [resistant] | locus YLR418C, strain cdc73, hits give low values 1.17 [resistant] | locus YML016C, strain PPZ1, hits give low values 0.874 | locus YML032C, strain rad52, hits give low values 1.14 [resistant] | locus YML124C, strain tub3, hits give low values 1.07 [resistant] | locus YMR078C, strain ctf18, hits give low values 1.14 [resistant] | locus YMR129W, hits give low values 1.12 [resistant] | locus YOL147C, strain pex11, hits give low values 1.09 [resistant] | locus YOR061W, strain CKA2, hits give low values 0.782 | locus YOR070C, strain gyp1, hits give low values 1.16 [resistant] | locus YOR136W, strain idh2, hits give low values 1.11 [resistant] | locus YOR144C, strain elg1, hits give low values 1.08 [resistant] | locus YPL240C, strain hsp82, hits give low values 1.1 [resistant] | locus YPR141C, strain kar3, hits give low values 1.09 [resistant] | locus YPR163C, strain tif3, hits give low values 1.14 [resistant]
